# Screening data from PubChem BioAssay.
# Rows were chosen to be rich in hits. Some 5.5% of all compounds tested hit in one or more screens of this group.
# Gal4-VP16 FLuc = VP16 counterscreen qHTS for inhibitors of ROR gamma transcriptional activity | Drosophila S2 Gal4-VP16 UAS-luciferase, luminescence, 20 h | Potency, µM (doses to about 53.6 µM), hits mostly inhibitors | 310,000 tested, 3.5% active | AID 2546, 2010;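 note: Gal4-VP16 expression switched on by copper sulfate through the metallothionein promoter; nearly all actives have a fitted effect of over 50% in size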
# Six1-Eya2 blk = qHTS Assay for Inhibitors of the Six1/Eya2 Interaction. AID 651725, 2012. Homeobox protein SIX1 (Homo sapiens) + Protein phosphatase EYA2 (Homo sapiens), …. AlphaScreen GST-Six1/His-Eya2 binding, biochemical; hits give low values. activity change, % (concentration not given with the values). 360,000 tested, 0.56% active; in the data active = activity change below about -65%; inconclusive = mostly about -30% to -63%
#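 GST-Six1 + His-Eya2 (5X stock: 250/500 nM); Tris pH 8.0, 300 mM NaCl, 0.05% BSA, 0.02% Tween 20; GSH donor/Ni acceptor beads; 1 h 37 °C dark; AlphaScreen readout.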
# RORgamma inh = qHTS for inhibitors of ROR gamma transcriptional activity; AID 2551, 2010; 310,000 tested, 5.4% active; Potency, µM (top dose mostly 53.6 µM), hits mostly inhibitors; Nuclear receptor ROR-gamma (Mus musculus), P51450; Drosophila S2 Gal4-RORgamma UAS-luciferase reporter, 20 h; note: nearly all actives have a fitted effect of over 60% in size
#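 A Gal4/UAS one-hybrid system in insect cells: metallothionein-promoter Gal4–ROR gamma fusion plus Photinus luciferase reporter. Copper sulfate 700 uM final, 20 hr ambient incubation, luminescent detection after 10 min with reagent.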
# CtBP-E1A inh = qHTS Assay for Inhibitors of the CtBP/E1A Interaction; 340,000 tested, 0.49% active; AlphaScreen GST-E1A/His-CtBP binding, 1536-well; hits give low values; activity change, % (concentration not given with the values); CtBP / adenovirus E1A interaction (AlphaScreen); in the data active = activity change below about -65%; inconclusive = mostly about -30% to -63%
#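 Protein mix (5X: 125 nM each GST-E1A, His-CtBP) was incubated with pinned compound 2 h at 37 deg C in dark, in 50 mM Tris pH 8.0 buffer with 300 mM NaCl. Glutathione donor and nickel acceptor beads followed; AlphaScreen signal read after 1 h.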
# CBFb RUNX1 block = qHTS Assay for Compounds Blocking the Interaction Between CBF-beta and RUNX1 for the Treatment of Acute Myeloid Leukemia; Runt-related transcription factor 1 (Homo sapiens) + Core-binding factor subunit beta …; AlphaScreen CBFb-His/RUNX1-biotin binding, biochemical; Potency, µM (highest dose often 59.8 µM), hits mostly inhibitors; 230,000 tested, under 10 active
#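 CBF-beta (His) and RUNX1 (biotin), 30 nM each; 20 min preassociation; + compound, 15 min; + beads 50 ng each (Ni, streptavidin), 90 min; RT; AlphaScreen read.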
# MBNL1-CUG inh = qHTS Assay for Inhibitors of MBNL1-poly(CUG) RNA binding; Muscleblind-like protein 1 (Homo sapiens), Q9NR56; 280,000 tested, 0.036% active; TR-FRET MBNL1-His/biotin-(CUG)12 binding, 665/545 ratio; Potency, µM (doses to about 57.5 µM), most hits filed as inhibitors; active = well fitted inhibition curve with a large enough effect in the signal ratio, with a control signal flat, not every such curve was filed as active; inconclusive = small, poorly fitted or top-dose-only effect, or effect the other way, or a change in a side signal; inactive = no such curve, though single readings can be large or run the other way; the % refers to the signal ratio
# Target sequence (Q9NR56 whole entry, looked up): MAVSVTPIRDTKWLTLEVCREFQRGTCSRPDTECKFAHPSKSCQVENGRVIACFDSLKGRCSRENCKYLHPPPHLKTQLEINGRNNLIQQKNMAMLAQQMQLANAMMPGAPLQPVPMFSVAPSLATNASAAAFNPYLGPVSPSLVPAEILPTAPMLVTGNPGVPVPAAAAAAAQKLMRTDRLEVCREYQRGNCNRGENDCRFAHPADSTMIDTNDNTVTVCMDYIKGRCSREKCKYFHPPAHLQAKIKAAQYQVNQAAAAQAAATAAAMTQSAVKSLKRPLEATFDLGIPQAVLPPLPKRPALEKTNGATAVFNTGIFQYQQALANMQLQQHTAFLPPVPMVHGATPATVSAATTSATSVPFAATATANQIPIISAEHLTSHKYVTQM
#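 Compound titration spanned 92 nM–58 uM against the MBNL1-His/biotin-(CUG)12 complex. After 60 min at room temperature with 5 nM streptavidin-XL665 and 0.055 ng/ul terbium anti-His, ratiometric 665/545 nm emission (Ex 340 nm) normalized to controls.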
# Hits are given with their value; – = inactive; ? = inconclusive; · = no result shown; [ ] = remark or other dose. Unless noted, calls come from the whole dose curve; as a rule, active = well fitted curve in the direction sought with a large enough effect; inconclusive = small, poorly fitted or top-dose-only effect, or another doubt; inactive = no such curve, though single readings can be large; an effect the other way counts as inactive or inconclusive.
SMILES,Gal4-VP16 FLuc,Six1-Eya2 blk,RORgamma inh,CtBP-E1A inh,CBFb RUNX1 block,MBNL1-CUG inh
CC(=O)c1cccc(NC(=S)NC(=O)c2cccc(C)c2)c1,?,–,7.9µM,–,–,·
O=C(COC(=O)CC(c1ccccc1)c1ccccc1)NCc1ccc(Cl)cc1,20µM,–,–,–,–,–
COc1ccccc1OCC(=O)Nc1ccncc1,–,–,–,·,·,–
CCN(C(=O)CSc1nnc(-c2cccc(F)c2)n1N)c1c(N)n(Cc2ccccc2)c(=O)[nH]c1=O,·,–,·,–,·,·
COc1ccc2nc(C)cc(SCC(=O)NNC(=O)COc3ccccc3)c2c1,–,–,–,–,–,–
COc1ccc(C(=O)/C=C2/C(=O)Nc3ccccc32)c(OC)c1,?,–,?,–,·,–
O=C(NC(=S)NCCc1ccccc1)c1ccccc1,?,–,5.6µM,–,–,–
COc1ccc(CCNc2ncnc3c2oc2ccccc23)cc1OC,1µM,–,?,–,–,–
O=C(N/N=C\c1ccco1)c1cncc(Br)c1,?,·,?,·,–,–
COc1ccc(NC(=O)Cn2c(=O)n(CC3CCCO3)c(=O)c3cc(OC)c(OC)cc32)cc1OC (centres undefined),–,–,–,–,·,–
COc1ccc(Cl)cc1NC(=O)C(C)N1CCN(c2ccccn2)CC1 (centres undefined),–,–,–,·,·,–
CC(OC(=O)CCN=C1NS(=O)(=O)c2ccccc21)C(=O)Nc1ccccc1F (centres undefined),·,–,·,–,·,·
COCCCn1c(-c2ccccc2Cl)n[nH]c1=S,?,–,16µM,–,–,–
COc1ccc(-n2c(SCC#N)nc3ccccc3c2=O)cc1,–,–,–,–,–,–
Cc1cc(C(=O)CSc2nnc(N)s2)c(C)n1Cc1cccs1,11.2µM,–,8.91µM,–,–,–
O=C1c2cc(CO)cc(O)c2C(=O)c2c(O[C@@H]3OC(CO)[C@@H](O)[C@@H](O)[C@@H]3O)cccc21 (some centres undefined),·,–,·,–,·,·
CC(Cc1cccs1)NC(=O)Nc1cccc(Cl)c1 (centres undefined),–,–,–,–,–,–
CCOC(=O)c1sc(=S)[nH]c1C,·,–,·,–,·,·
COc1ccc(C(=O)CNc2ccc3ccccc3c2)cc1,?,–,13µM,–,–,–
COc1ccc(/C=C2\C(=O)NC(=S)N2C(=O)c2ccc(C)cc2)cc1,?,–,22µM,–,–,?
CCC(C(=O)NCc1ccco1)N(C(=O)CNS(=O)(=O)c1ccc(C)cc1)c1ccccc1F (centres undefined),–,–,–,–,·,–
CSCCC(C(=O)Nc1c(C)cccc1C)N(Cc1ccccc1)Cc1ccccc1 (centres undefined),·,–,·,–,·,·
C[C@@H]1CC[C@]2(C(=O)O)CC[C@]3(C)C(=CCC4[C@@]5(C)C[C@@H](O)[C@H](O)[C@@](C)(CO)C5CC[C@]43C)C2[C@H]1C (some centres undefined),18µM,·,–,·,–,·
C=CCc1ccccc1OCC(=O)N/N=C/c1ccc(OC(C)=O)cc1OC(C)=O,?,?,7.1µM,?,–,–[11.5 µM]
O=C(O)C1C2CCC(C2)C1C(=O)NCc1ccco1 (centres undefined),–,–,–,–,–,–
SMILES,Gal4-VP16 FLuc,Six1-Eya2 blk,RORgamma inh,CtBP-E1A inh,CBFb RUNX1 block,MBNL1-CUG inh
O=C(Nc1nnc(Cc2ccccc2)s1)Nc1ccccc1F,–,–,–,–,·,–
CN(C)c1cc2c(c(N(C)C)c1)C(=O)c1ccccc1C2=O,?,-81,–,-81,–,?
COc1ccc(/C=C/c2cc(C(=O)O)c3ccccc3n2)cc1,1.4µM,–,1.1µM,–,–,–
COC1CC2CCC(C)[C@](O)(O2)C(=O)C(=O)N2CCCCC2C(=O)OC(C(C)CC2CCC(O)C(OC)C2)CC(=O)C(C)/C=C(/C)C(O)C(OC)C(=O)C(C)CC(C)C=CC=C/C=C\1C (some centres undefined),?,·,–,·,·,·
O=C(NNC(=O)c1ccccc1O)c1ccc(-c2ccc([N+](=O)[O-])cc2)o1,·,–,·,–,·,·
COCCNc1nc2c(c(=O)n(C)c(=O)n2C)n1Cc1cccc(C)c1,10µM,–,?,–,–,–
O=C(NC(=S)Nc1cccc(Cl)c1Cl)C1CC1,4.5µM,–,2.5µM,–,·,–
CC1C[N+](=C2C=C(N3CCOCC3)CC(C)(C)C2)CC(C)O1 (centres undefined),–,–,–,–,–,–
CC(CCc1ccccc1)NC(=S)NC(=O)c1ccco1 (centres undefined),–,–,11µM,–,–,–
Cc1ccn2c(c1)nc(=O)c1cc(S(=O)(=O)N3CCOCC3)ccc12,–,–,–,–,·,–
Cc1nc(NC(=S)NC(=O)c2cccs2)ccc1Br,13µM,–,1.4µM,–,–,–[11.5 µM]
CN(C)c1ccc(CNc2ncnc3sccc23)cc1,7.1µM,–,?,–,·,–
CCCCOc1ccc(CSC(CC(=O)O)C(=O)O)cc1 (centres undefined),–,–,2.2µM,–,–,–
CCc1sc(C(=O)Nc2cccc(C(C)=O)c2)cc1C,?,–,7.9µM,?,–,–
O=C1c2cccc3c([N+](=O)[O-])ccc(c23)C(=O)N1c1ccc(Cl)cn1,7.9µM,–,?,–,–,?
COc1ccc(-c2nn(-c3ccccc3)cc2/C=N/n2cnnc2)cc1OC,–,–,–,–,–,–
CNC(=O)NC(=S)NC(=O)c1cccc(Cl)c1,–[10 µM],–,14.1µM,–,–,–
O=C1NC(=S)N(C(=O)c2ccc(F)cc2)/C1=C/c1cccnc1,–,–,–,–,–,–
Cc1ccc(/C=C/S(=O)(=O)NCC(=O)OCC(=O)Nc2ccc(C(=O)N(C)C)cc2)cc1,·,–,·,-91,·,·
Cc1ccc(NC(=S)NNC(=O)c2nnn(-c3ccccc3)c2C)cc1,–,-75.0,–,–,·,–
COc1ccc(F)cc1S(=O)(=O)N1CCN(C(=O)c2ccco2)CC1,–,–,–,–,·,–
